Most compounds without a hit are left out; they make up all but 8.3% or so of the library.
Lassa entry inh – inhibitors of Lassa virus binding or cell entry; Lassa virus pseudotype entry inhibition, cell reporter; hit rate 1.2% among 300,000; AID 540256; Potency, µM (titrated, usually from 37.9 µM), actives largely listed as inhibitors; calls by dose curve; tested in HEK293 cells; also: nearly all actives have a fitted effect of over 50% in size
HCV inhibitor – HCV inhibition; Potency, µM (doses to about 41.8 µM), hits mostly inhibitors; Huh7.5.1 HCVcc-Cre infection, luciferase reporter, 44 h; hit rate 3.4% among 340,000; AID 651820
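Cells (1,000/well) were plated 4 h before compound, then infected with HCVcc-Cre virus (~0.5 moi). After 44 h further culture, infection was read as luciferase luminescence following a 15 min substrate incubation at room temperature.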
HCMV antiviral – blocks human cytomegalovirus replication. hit rate 4.5% among 410,000. activity change, negative = inhibition, % at 57.5 µM. HFF cells, HCMV-luciferase reporter, 72 h; hits give low values; in the data active = activity change below about -60%; inconclusive = no clear call, values can overlap the other calls; inactive = above about -39%
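Steps: HFFs plated, 16 h 37C; compounds added; HCMV-luciferase added to MOI 1 PFU/cell; 72 h 37C; OneGlo reagent, 5 min room temperature; luminescence read, normalized to controls.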
FBPA Giardia inh – Giardia lamblia aldolase inhibition | AID 2451 | hit rate 0.71% among 290,000 | purified Giardia FBPA | Potency, µM (top dose mostly 59.6 µM), most hits filed as inhibitors | A8B2U2; also: nearly all actives have a fitted effect of over 55% in size
Target sequence (A8B2U2 whole entry, looked up): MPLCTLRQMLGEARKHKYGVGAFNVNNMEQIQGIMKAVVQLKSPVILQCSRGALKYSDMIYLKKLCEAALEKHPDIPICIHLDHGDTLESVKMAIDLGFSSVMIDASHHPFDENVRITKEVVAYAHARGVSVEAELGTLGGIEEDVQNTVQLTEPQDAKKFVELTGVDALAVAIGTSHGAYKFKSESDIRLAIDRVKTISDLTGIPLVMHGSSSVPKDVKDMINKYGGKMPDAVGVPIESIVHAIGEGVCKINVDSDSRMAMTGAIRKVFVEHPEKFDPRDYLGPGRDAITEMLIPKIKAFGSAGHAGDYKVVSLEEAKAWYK
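40 nM FBPA preincubated 10 min at RT with compound (up to 57.5 uM final), then substrate plus GAPDH/TPI/NAD/arsenate coupling and diaphorase/resazurin added. Fluorescence read after 20 min at RT, 525/598 nm.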
Marburg entry inh – Marburg virus entry inhibition. Marburg virus pseudotyped entry inhibition, cell reporter. Potency, µM (top dose mostly 37.8 µM), most hits filed as inhibitors. hit rate 1.8% among 300,000. AID 540276; calls by dose curve; tested in HEK293 cells
FMDV inh – foot and mouth disease virus antiviral activity; FMDV antiviral cell-based qHTS; Potency, µM (top dose mostly 57.9 µM), hits mostly inhibitors; hit rate 1.2% among 410,000; calls by dose curve; tested in HEK293T cells; also: read-out not given here; nearly all actives have a fitted effect of over 45% in size
A number is an active result; . = inactive; ? = inconclusive; / = no result shown; + = active, no number; ! = a repeat was not active; [ ] = remark or other dose. Unless noted, calls follow the shape of the dose curve; as a rule, active = well fitted curve in the direction sought with a large enough effect; inconclusive = small, poorly fitted or top-dose-only effect, or another doubt; inactive = no such curve, though single readings can be large; an effect the other way counts as inactive or inconclusive.

SMILES	Lassa entry inh	HCV inhibitor	HCMV antiviral	FBPA Giardia inh	Marburg entry inh	FMDV inh
Cc1ccc(Nc2ncnc3c2nc2n3CCCC2)c(Br)c1	.	/	.	/	/	.
CCn1nnc2cc(C(=O)NCCc3ccccc3F)ccc21	1.12µM	.	.	.	6.31µM	.
CCOC(=O)c1c(C)n(Cc2ccccc2)c2ccc(OCC(O)CN3C(=O)CNC3=O)cc12 (centres undefined)	.	8.91µM	.	.	.	.
CN(C)/C=C(/C(=O)c1ccccc1)n1cncn1	.	.	.	.	.	.
COc1ccccc1OCC(=O)NN=C(Cc1ccccc1)Cc1ccccc1	.	?	-62.9	.	?	.
Cc1cccc(-n2ncc3c2CCCC3NC(=O)c2ccncc2)c1C (centres undefined)	/	/	-79	/	/	?
Clc1cccc(CSc2nncn3c2cc2sccc23)c1	.	/	?	/	/	.
O=C(c1cc2nc(-c3ccc(F)cc3)cc(C(F)(F)F)n2n1)N1CCCCC1c1cccnc1 (centres undefined)	?	7.94µM	-89.9	.	?	17.8µM
O=C1C(n2ccc3ccccc32)c2cccc(F)c2N1Cc1ccc(Cl)nc1 (centres undefined)	/	/	.	/	/	/
CCn1nnc2cc(C(=O)Nc3ccc(Br)cc3F)ccc21	?	/	.	/	/	.
COc1ccccc1C1=NNC(=NCc2ccccc2)SC1	.	.	-60.2	.	?	.
CCn1c2ccccc2c2cc(NC(=O)c3cc(OC)c(OC)c(OC)c3)ccc21	?	?	-88	.	1.4µM	.
Cc1cccc(-n2ncc3c2CCCC3NC(=O)CN2CCOC2=O)c1C (centres undefined)	/	.	.	/	/	.
COC(=O)C1=C(C)NC(C)=C(C(=O)NCCCN2CCC(c3ccccc3)(c3ccccc3)CC2)C1c1ccc([N+](=O)[O-])cc1 (centres undefined)	/	/	/	.	/	?
O=C(Nc1ccccc1)c1ccccc1NS(=O)(=O)c1ccc(Cl)s1	?	?	-64	?	20µM	.
FC(F)(F)c1ccccc1-n1c(-c2ccco2)n[nH]c1=S	.	.	?	?	.	14.1µM
Cc1ccccc1-c1nc(CS(=O)(=O)CC(=O)NC2CCCCC2C)c(C)o1 (centres undefined)	.	?	.	.	.	.
CS(=O)(=O)c1ccc(CNC(=O)[C@H]2C[C@@H]2[C@H](NP(=O)(c2ccccc2)c2ccccc2)c2ccccc2)cc1	/	/	/	.	/	/
COc1ccc(CN2C(=O)Cc3c2nc(N)c2c(N)nc(N4CCCCC4)c(C#N)c32)cc1	/	.	/	?	/	/
Cc1ccc(-c2cc(C(=O)N(Cc3ccccc3)Cc3ccco3)no2)cc1F	.	/	.	/	.	.
Cc1ccc2c(c1)Cc1c(C(=O)NN3CCCCC3)nn(-c3ccc(Cl)cc3Cl)c1-2	/	/	/	?	/	.
CN1CCN(S(=O)(=O)c2ccc(SCCOc3ccc(Cl)cc3)nc2)CC1	.	?	.	/	?	.
COc1ccc(CNC(=O)/C=C/C(=O)O)cc1OC	.	.	.	?	.	.
COc1cc(C(=O)Nc2ccc(S(=O)(=O)NC(C)(C)C)cc2)cc(OC)c1OC	.	13µM	.	.	.	.
COc1cc(NC(=O)c2cc(-c3ccccc3Cl)on2)cc(OC)c1OC	.	1.1µM	.	.	?	.
SMILES	Lassa entry inh	HCV inhibitor	HCMV antiviral	FBPA Giardia inh	Marburg entry inh	FMDV inh
Cc1ccccc1-n1c(/C=C/c2ccccn2)nc2ccccc2c1=O	/	.	-102	.	/	.
CC(C)/C=C(/C(=O)c1ccc(Cl)cc1Cl)n1cncn1	/	.	.	.	/	35µM
Cc1cccc(C)c1NC(=O)N1CCN(c2nc3ccccc3s2)CC1	?	?	-70	.	?	.
COc1ccc(C(=O)NC2CCCc3c2cnn3-c2cccc(C)c2C)o1 (centres undefined)	/	?	-93	/	/	.
Cc1ccc(CSC(Nc2ccc(F)cc2)=C(C#N)C#N)cc1	13µM	8.91µM	-100.1	.	?	.
NC(=O)CC(NC(=O)Cc1ccc(Br)cc1)c1ccc(NCc2ccc(F)cc2)c([N+](=O)[O-])c1 (centres undefined)	/	11.2µM	.	.	/	.
CC1CC[C@@]2(C(=O)O)CC[C@]3(C)C(=CCC4[C@@]5(C)CCC(O)C(C)(C)C5CC[C@@]43C)C2C1C (some centres undefined)	/	/	/	.	/	.
Cc1noc(C)c1COc1ccc(C(=O)Nc2nnc(CC(C)C)s2)cc1	/	?	-62.3	/	/	?
COc1ccc(NC(=O)c2cc(-c3ccccc3Cl)on2)cc1	/	?	.	.	/	.
Cc1cccc(-n2ncc3c2CCCC3NC(=O)CN2CCCC2=O)c1C (centres undefined)	?	.	.	/	?	.
CCOc1ccccc1N(CC(=O)Nc1ccc(OC)cc1)S(=O)(=O)c1ccccc1	/	?	?	.	/	.
O=C(NCc1ccco1)c1ccccc1NS(=O)(=O)c1ccc(Cl)s1	.	.	.	.	.	.
N#Cc1c(N2CCCC(O)C2)nc(N)c2c(N)nc3c(c12)CC(=O)N3C12CC3CC(CC(C3)C1)C2 (centres undefined)	8.2µM	3.98µM	.	?	?	.
COc1ccccc1N1CCN(c2nc(CNC(=O)C3CC34CCCC4)nc3ccccc23)CC1 (centres undefined)	/	/	/	/	/	.
CCOC(=O)c1c(C)n(C)c2ccc(OCC(O)CN3CCN(C)CC3)cc12 (centres undefined)	/	.	.	.	.	.
O=C(NCC1CCC2(CCN(Cc3cnn(-c4ccc(F)cc4)c3)CC2)O1)c1ccccc1 (centres undefined)	/	/	/	/	/	.
COc1cc(C(=O)N/N=C(\C)Cc2ccccc2)cc(OC)c1OC	?	?	-91.5	.	?	.
Cc1cc(C)cc(-n2nnnc2SCC(=O)Nc2cccc(NC(=O)c3ccco3)c2)c1	.	?	.	.	?	.
CC(=O)N1CC(C)Sc2ccc(S(=O)(=O)NCCc3ccccc3)cc21 (centres undefined)	/	?	+	/	/	.
CCN1CCN(Cc2cccc(Oc3ccccc3)c2)CC1	?	.	.	?	?	/
C/C=C(/C)C(=O)O[C@@H]1[C@H](OC(=O)C=C(C)C)c2c(ccc3ccc(=O)oc23)OC1(C)C	.	.[8.37 µM]	.	.	.	.
Cc1oc(-c2cccc(Cl)c2)nc1CN1CCC(C(=O)N2CCN(c3ccccn3)CC2)CC1	/	?	/	/	/	20µM
COc1ccc2nc(NC(=S)N(C)C)sc2c1	?	?	?	.	10µM	.
N#C/C(=C\c1cccc(O)c1)C(=O)O	/	/	/	.	/	.
CCCCCn1ccc(=O)c2c(C(F)(F)F)nccc21	?	11µM	-66	.	?	?
CN1CCC(c2c[nH]c3ccc(O)cc23)CC1	.	?	.	2µM!	?	.
O=C1C=C(N2CCOCC2)c2ccccc2C1=O	?	?	-97	?	2.5µM	?
COC(=O)C1=C(CN2CCCc3ccccc32)NC(=O)NC1c1ccc(F)cc1 (centres undefined)	?	?	-81	.	?	/
CCOc1ccc(C(=O)NCCC2=CCCCC2)cc1OCC	.	5µM	.	.	?	.

Source: PubChem (National Center for Advancing Translational Sciences (NCATS))
